Measured values as given in PubChem BioAssay AID1565 (Sanford-Burnham Center for Chemical Genomics, 2009).
About 3,200 (1.1%) of roughly 290,000 compounds were called active. The sample holds actives, similar compounds and a random draw of the others, so the mix is not that of the screen. A number with no mark means an inactive call. Rule as the data show it: active = inhibition above about 60%; inactive = the rest.

The molecules below were run against Phosphoethanolamine/phosphocholine phosphatase (Homo sapiens) (UniProt Q8TCT1) (assay: PubChem AID 1565). Details: recombinant PHOSPHO1, absorbance phosphatase assay; at 13.3 µM; hits give high values.
Phosphoethanolamine/phosphocholine phosphatase (Homo sapiens), sequence (Q8TCT1 whole entry, looked up): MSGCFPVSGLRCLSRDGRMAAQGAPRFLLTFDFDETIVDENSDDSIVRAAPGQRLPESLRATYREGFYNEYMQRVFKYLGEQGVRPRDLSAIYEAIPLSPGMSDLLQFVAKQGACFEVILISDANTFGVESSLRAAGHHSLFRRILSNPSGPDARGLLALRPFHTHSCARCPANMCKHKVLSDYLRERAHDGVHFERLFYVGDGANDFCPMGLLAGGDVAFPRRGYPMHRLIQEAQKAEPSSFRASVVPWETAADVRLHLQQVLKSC

Row | Compound | inhibition
1 | O=C(CSc1nc2ccc(Nc3nc(N4CCOCC4)nc(N4CCOCC4)n3)cc2s1)NCc1ccco1 | 16.2%
2 | CS(=O)(=O)c1sc2nc(-c3ccccc3)cc(-c3ccccc3)c2c1N | 94.5% (active)
3 | Cc1ccc2nc(N3C(=O)C(O)=C(C(=O)c4ccco4)C3c3cccc(O)c3)sc2c1 (stereo not drawn) | 40.5%
4 | Cc1nc2ccc(C(=O)N3CCN(c4ccccc4)CC3)cc2s1 | -38.4%
5 | CCOC(=O)c1c(C)[nH]c(C)c1S(=O)(=O)NCCCc1ccco1 | -28.5%
6 | O=C(CSc1nnc(-c2c[nH]c3ccccc23)n1-c1ccc(F)cc1)NCc1ccco1 | 9.8%
7 | CCc1ccc(N(C(=O)c2csnn2)C(C(=O)NC2CCCCC2)c2ccncc2)cc1 (stereo not drawn) | 41.6%
8 | Cc1ccc(OCC(=O)NCCCNC(=O)c2ccco2)cc1C | 16%
9 | COc1ccc2c(c1)C(NS(=O)(=O)OCC(Cl)(Cl)Cl)CCC2 (stereo not drawn) | -7.3%
10 | COc1ccc(-c2nnc(SCc3cccnc3)o2)cc1 | -4.4%
11 | CCCc1nn2c(=O)cc(CSCC(=O)Nc3cccc(C)c3)nc2s1 | 24%
12 | COC(=O)c1sccc1NC(=O)CC1C(=O)NCCN1C(=O)Nc1ccc(F)cc1F (stereo not drawn) | 31.6%
13 | Cc1cccc(-c2noc(-c3ccc(F)cc3)n2)c1 | -3.7%
14 | Cn1cc(S(=O)(=O)Nc2ccc(Cl)cc2Cl)c(=O)n(C)c1=O | 20.2%
15 | COc1cccc(C(=O)N2CCC(n3nccc3NC(=O)C3CCOC3)CC2)c1 (stereo not drawn) | 40.8%
16 | CC1(C)Oc2ccc3ccc(=O)oc3c2/C(=C/NCCO)C1=O | 87% (active)
17 | Cc1cc(=O)[nH]c(SCC(N)=O)c1C#N | -7.4%
18 | Cn1c(SCC(=O)c2cccs2)nnc1-c1ccco1 | 64.6% (active)
19 | CC1(C)Cc2ccccc2/C(=C/C(=O)c2ccccc2)N1 | 24.1%
20 | Cc1[nH]c(C)c(S(=O)(=O)N2CCN(c3cccc(C(F)(F)F)c3)CC2)c1C(=O)N1CCCCC1 | 42.6%
21 | S=c1[nH]nc(-c2cccs2)n1/N=C/c1cccs1 | 56.2%

Row | Compound | inhibition
22 | Cc1ccc(C(=O)CSc2nnc(Cn3nnc4ccccc43)n2C)cc1 | -7.4%
23 | Cc1cc(C)cc(NC(=O)C2CCCN2S(=O)(=O)c2cccc3cccnc23)c1 (stereo not drawn) | 44.5%
24 | COc1cc(OC)c(C2=NOC(C(=O)Nc3c(C)n(C)n(-c4ccccc4)c3=O)C2)cc1Cl (stereo not drawn) | 64.2% (active)
25 | CCCC(C)NC(=O)C1CCN(C(=O)C2CC(=O)N(c3ccc(C)cc3)C2)CC1 (stereo not drawn) | 14.2%
26 | O=C(COC(=O)/C=C/c1cccs1)NC1CCCCC1 | 51%
27 | Cc1ccc(NC(=O)CSc2sc3c(O)cc(=O)[nH]c3c2C#N)cc1C | 19.4%
28 | COC(=O)c1ccc(COc2ccc(C#N)cc2)o1 | 44.1%
29 | CCN(CC)c1ccc(NC(=O)c2ccc(Cl)nc2)cc1 | 74.3% (active)
30 | COc1ccccc1OCCNC(=O)CCNC(=O)c1ccccc1Cl | 23.8%
31 | Cc1cccc(NC(=O)c2cccc(C(F)(F)F)c2)c1 | 66.2% (active)
32 | S=c1[nH]ccn1-c1ccc(Cl)cc1 | -13%
33 | CCOc1ccc(-c2n[nH]c(=S)n2/N=C/c2cc3c(cc2[N+](=O)[O-])OCO3)cc1 | 57.5%
34 | CCc1ccc(NC(=O)CSc2nc3ccccc3c(=O)n2CCN2CCOCC2)cc1 | 2.3%
35 | O=S(=O)(Nc1ccc2[nH]ncc2c1)c1ccccc1Cl | -129%
36 | Cn1c(=O)oc2cc(S(=O)(=O)NCCC(=O)NCc3ccccc3Cl)ccc21 | 75.4% (active)
37 | COc1cc(C(=O)NCc2nnc(SCC(=O)c3ccc(Cl)cc3)o2)cc(OC)c1OC | 43.5%
38 | Cc1cc(NC(=O)c2ccccc2C)no1 | 19.1%
39 | Cc1cc(C)cc(NS(=O)(=O)c2ccc(F)cc2)c1 | 28.3%
40 | CCOc1ccc(OCc2ccc(C(=O)N(C)c3ccccc3)o2)cc1 | 18.7%
41 | CC(C)C[C@H](NC(=O)N1CC(=O)Nc2ccccc21)C(=O)N[C@H](Cc1ccccc1)C(=O)O | 33.8%
42 | COCCCC1CCN(C(=O)C2CCC(=O)N(C3CCCCCC3)C2)CC1 (stereo not drawn) | 26.5%

Row | Compound | inhibition
43 | COc1ccc(OC)c(NC(=O)C2CCCN2S(=O)(=O)c2cccc3nsnc23)c1 (stereo not drawn) | 20.7%
44 | C=CCn1c(SCc2c(C(=O)OC)sc(N)c2C(=O)OC)nnc1-c1ccc(Cl)cc1 | 60.1% (active)
45 | CCn1cc(/C=C(\NC(=O)c2cc(OC)c(OC)c(OC)c2)C(=O)N2CCN(C)CC2)c2ccccc21 | 49.6%
46 | Cc1cc(-c2ccc(C)c(S(=O)(=O)Nc3ccc(S(N)(=O)=O)cc3)c2)on1 | 44.5%
47 | Cc1ccccc1OCC(=O)NNC(=O)c1cc(S(=O)(=O)N(C)C)ccc1N1CCCC1 | 33.4%
48 | Cc1cc(=O)n2nc(N3CCCC(C(=O)NCc4ccc(Cl)cc4)C3)sc2n1 (stereo not drawn) | 27.6%
49 | Cc1ccc(CNC(=O)CN2CCN(Cc3ccc(Cl)cc3)C2=O)cc1 | 4.8%
50 | O=C(NC(c1ccccc1)c1ccccc1)N1CCN(CCO)CC1 | -22.1%
51 | C=CCn1c(SCn2nnc3ccccc3c2=O)nnc1-c1ccc(Cl)cc1 | 94.8% (active)
52 | O=S(=O)(Cc1cc(Cl)nc(-c2cccnc2)n1)c1ccccc1 | 17.6%
53 | CC1(C)CCc2nc(SCc3ccccc3)c(C#N)cc2C1 | 15%
54 | S=c1[nH]cc(-c2ccc(Cl)cc2)n1-c1ccccc1 | 69.5% (active)
55 | COc1ccc(OC)c(NC(=O)Cc2cccs2)c1 | 3.8%
56 | CSCC[C@H](NC(=O)N1CCn2c1nc1ccccc12)C(=O)NC1CCCCC1 | 35.5%
57 | O=C(Cn1nnc2ccccc2c1=O)NCc1ccc(Cl)cc1 | 62.9% (active)
58 | OCCN1CCN(C(=S)c2ccc(-c3ccccc3)cc2)CC1 | 71.4% (active)
59 | COc1cc2[nH]c(=S)n(CCN3CCCCC3C)c(=O)c2cc1OC (stereo not drawn) | 24.2%
60 | c1ccc(CN2CCC(N=C3NN=C(c4ccc5c(c4)OCCO5)CS3)CC2)cc1 | 12.7%
61 | COc1cc(CC(=O)NCc2cccs2)cc(OC)c1OC | 1%
62 | Cc1ccc(CN2CCC(n3nccc3NC(=O)CCCc3ccccc3)CC2)o1 | 2.6%
63 | CC(C)c1ccc(S(=O)(=O)NC2CCCC2)cc1 | 24%
